# According to PubChem BioAssay (EPA / NIEHS):
# Values joined by “and” are separate entries in the source; they are usually repeats but may differ in a detail not shown here. Equal entries are not always repeated. Inconclusive results are not listed. Where a structure was tested more than once in an assay, its records may differ in their call. Active and inactive are the calls of the source. Rule for the calls, unless noted: active = hit-call score of the fitted dose curve at least 0.9, where 1 is the maximum; inconclusive = response in the unintended direction; inactive = score below 0.9.
# Assays:
# [1] = CEETOX_H295R_11DCORT_noMTC: CeeTox H295R High-throughput Steroidogenesis Assay for 11-Deoxycortisol (11DCORT), maximum tolerated concentration (MTC) filtered results only (AID 2283911; active = hit-call score of the fitted dose curve at least 0.9, where 1 is the maximum; inactive = score below 0.9); conditions: actives raise or lower the signal
# Procedure, shortened: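 HPLC-MS/MS read-out of 11-deoxycortisol after MTBE extraction of H295R medium. Cells: forskolin 10 uM pre-stimulation 48 h, chemical 48 h, 0.1% DMSO final. Bidirectional fit vs DMSO baseline; no MTC filtering.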
# [2] = CEETOX_H295R_OHPREG_noMTC: CeeTox H295R High-throughput Steroidogenesis Assay for OH-Pregnenolone (OHPREG), maximum tolerated concentration (MTC) filtered results only (AID 2283912; active = hit-call score of the fitted dose curve at least 0.9, where 1 is the maximum; inactive = score below 0.9); conditions: actives raise or lower the signal
# Procedure, shortened: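 H295R human adrenal cells, forskolin-prestimulated (10 uM, 48 h), then exposed to test chemical in 0.1% DMSO for 48 h. 17alpha-hydroxypregnenolone in medium measured by HPLC-MS/MS after MTBE extraction; bidirectional fit versus DMSO, concentrations not MTC-filtered.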
# [3] = CEETOX_H295R_OHPROG_noMTC: CeeTox H295R High-throughput Steroidogenesis Assay for OH-Progesterone (OHPROG), maximum tolerated concentration (MTC) filtered results only (AID 2283914; active = hit-call score of the fitted dose curve at least 0.9, where 1 is the maximum; inactive = score below 0.9); conditions: actives raise or lower the signal
# Procedure, shortened: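 H295R human adrenal cells prestimulated 48 h with 10 uM forskolin, then exposed 48 h to test chemical (0.1% DMSO final). Medium 17alpha-hydroxyprogesterone extracted with MTBE, quantified by HPLC-MS/MS; bidirectional fit versus DMSO, concentrations not MTC-filtered.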
# [4] = CEETOX_H295R_ANDR_noMTC: CeeTox H295R High-throughput Steroidogenesis Assay for Androstenedione (ANDR), maximum tolerated concentration (MTC) filtered results only (AID 2283915; active = hit-call score of the fitted dose curve at least 0.9, where 1 is the maximum; inactive = score below 0.9); conditions: actives raise or lower the signal
# Procedure, shortened: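 H295R cells, passage 10 or below, prestimulated 48 h with 10 uM forskolin, then exposed 48 h to chemical in 0.1% DMSO. Medium androstenedione extracted with MTBE, quantified by HPLC-MS/MS; concentrations not MTC-filtered; bidirectional fit versus DMSO.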
# [5] = CEETOX_H295R_CORTISOL_noMTC: CeeTox H295R High-throughput Steroidogenesis Assay for Cortisol, maximum tolerated concentration (MTC) filtered results only (AID 2283916; active = hit-call score of the fitted dose curve at least 0.9, where 1 is the maximum; inactive = score below 0.9); conditions: actives raise or lower the signal
# Procedure, shortened: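 H295R adrenal cells were pre-stimulated 48 h with 10 uM forskolin, then exposed 48 h to test chemical in 0.1% DMSO. Medium cortisol was measured by MTBE extraction and HPLC-MS/MS; bidirectional fit versus DMSO, concentrations not MTC-filtered.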
# [6] = CEETOX_H295R_CORTIC_noMTC: CeeTox H295R High-throughput Steroidogenesis Assay for Corticosterone (CORTIC), maximum tolerated concentration (MTC) filtered results only (AID 2283917; active = hit-call score of the fitted dose curve at least 0.9, where 1 is the maximum; inactive = score below 0.9); conditions: actives raise or lower the signal
# Procedure, shortened: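 H295R, 10 uM forskolin prestim 48 h → test chem (0.1% DMSO final) 48 h → media MTBE extraction → HPLC-MS/MS corticosterone. Bidirectional fit vs DMSO baseline; no MTT-based MTC filtering.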
# [7] = CEETOX_H295R_DOC_noMTC: CeeTox H295R High-throughput Steroidogenesis Assay for DOC, maximum tolerated concentration (MTC) filtered results only (AID 2283918; active = hit-call score of the fitted dose curve at least 0.9, where 1 is the maximum; inactive = score below 0.9); conditions: actives raise or lower the signal
# Procedure, shortened: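 H295R cells prestimulated 48 h with 10 uM forskolin, then exposed 48 h to test chemical (0.1% DMSO final). Medium 11-deoxycorticosterone extracted with MTBE, quantified by HPLC-MS/MS; bidirectional fit versus DMSO, concentrations not MTC-filtered.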
# [8] = CEETOX_H295R_ESTRADIOL_noMTC: CeeTox H295R High-throughput Steroidogenesis Assay for Estradiol, maximum tolerated concentration (MTC) filtered results only (AID 2283919; active = hit-call score of the fitted dose curve at least 0.9, where 1 is the maximum; inactive = score below 0.9); conditions: actives raise or lower the signal
# Procedure, shortened: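 H295R human adrenal cells pre-stimulated 48 h with 10 uM forskolin, then exposed 48 h to chemical (0.1% DMSO final). Estradiol in medium measured by HPLC-MS/MS after MTBE extraction and dansyl derivatization; bidirectional fit versus DMSO, concentrations not MTT-filtered.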
# [9] = system: Sodium/Iodide Symporter (NIS), SLC5A5 (gene 6528); experiment: CPHEA_Stoker_NIS_Inhibition_RAIU: CPHEA's Radioactive Iodide Uptake (RAIU) Assay for Sodium/Iodide Symporter (NIS) Inhibition, Stoker and Laws Labs (AID 2283841)
# Procedure, shortened: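 Iodide uptake through human NIS is measured in an engineered HEK293T line. Cells take up 125I (329pM final) for 2 hours at room temperature alongside chemicals at 0.001–100uM. Retained radioactivity is counted, and the signal is expressed against DMSO controls.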
# [10] = molecular target: mouse Peroxisome Proliferator-activated Receptor gamma (PPARg), Pparg (gene 19016) (UniProt P37238); experiment: ATG_mPPARg_XSP2: Attagene TRANS-FACTORIAL Multi-Species (XSP2) HepG2 Assay for mouse Peroxisome Proliferator-activated Receptor gamma (PPARg) (AID 2283830);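 note: hits are gains in reporter mRNA above DMSO so AC50 marks activation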
# Procedure, shortened: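 HepG2 cells transiently transfected with GAL4-UAS reporter units for chimeric NR-Gal4 proteins including mouse PPARg, exposed 24 h; medium contained 3 nM 6-alpha-fluorotestosterone and 1.5 nM norgestrel. Reporter mRNA quantified by RT-PCR, HpaI digestion and capillary electrophoresis, vs DMSO.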
# [11] = molecular target: Nuclear receptor subfamily 1 group I member 2 (Mus musculus) (UniProt O54915); experiment: ATG_mPXR_XSP2: Attagene TRANS-FACTORIAL Multi-Species (XSP1) HepG2 Assay for mouse Pregnane X Receptor (PXR) (AID 2283831)
# Procedure, shortened: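 HepG2 cells transiently transfected with GAL4-UAS reporter units expressing chimeric NR-GAL4 proteins; reporter mRNA measured 24 h after dosing by RT-PCR with 6-FAM labelling and capillary electrophoresis, gain of signal relative to DMSO.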
# [12] = system: zebrafish Peroxisome Proliferator-activated Receptor gamma (PPARg), gene 557037; experiment: ATG_zfPPARg_XSP2: Attagene TRANS-FACTORIAL Multi-Species (XSP2) HepG2 Assay for zebrafish Peroxisome Proliferator-activated Receptor gamma (PPARg) (AID 2283833);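 note: actives increase reporter signal over DMSO so AC50 reflects activation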
# Procedure, shortened: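 HepG2 cells transiently transfected with GAL4-UAS reporter units expressing a zebrafish PPARg–GAL4 chimera; compound exposure 24 h. Reporter mRNA quantified by RT-PCR with fluorescent labelling and capillary electrophoresis; gain of signal fitted relative to DMSO baseline.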
# [13] = molecular target: zebrafish Thyroid Hormone Receptor beta (TRb), thrb (gene 30607) (UniProt Q9PVE4); experiment: ATG_zfTRb_XSP2: Attagene TRANS-FACTORIAL Multi-Species (XSP1) HepG2 Assay for zebrafish Thyroid Hormone Receptor beta (TRb) (AID 2283836)
# Procedure, shortened: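 Fluorescence of labelled reporter cDNA fragments, separated by capillary electrophoresis, gives mRNA induction from exogenous NR-Gal4 chimeras in transiently transfected HepG2 cells after 24 h dosing; 3 nM 6-alpha-fluorotestosterone and 1.5 nM norgestrel included in the run.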
# [14] = ATG_XTT_Cytotoxicity_XSP2: Cytotoxicity Assessment in the Attagene TRANS-FACTORIAL Multi-Species (XSP2) HepG2 Assay (AID 2283837)
# Procedure, shortened: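 HepG2 cells, transiently transfected with multiple reporter constructs, exposed to chemical for 24 h. Cell number assessed with XTT fluorescence read-out; loss of signal fitted relative to DMSO.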
# [15] = molecular target: human Thyroid hormone Receptor alpha (TRa), THRA (gene 7067) (UniProt P10827); experiment: ATG_hTRa_XSP2: Attagene TRANS-FACTORIAL Multi-Species (XSP2) HepG2 Assay for human Thyroid hormone Receptor alpha (TRa) (AID 2283838)
# Procedure, shortened: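 HepG2 cells transiently transfected with multiplexed GAL4-UAS reporter units and exogenous NR-GAL4 chimeras; 24 h chemical exposure with 3 nM 6-alpha-fluorotestosterone and 1.5 nM norgestrel present. Reporter mRNA measured by RT-PCR, FAM labelling, HpaI digestion, capillary electrophoresis; gain-of-signal versus DMSO.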
# [16] = molecular target: human Thyroid hormone Receptor beta (TRb), THRB (gene 7068) (UniProt P10828); experiment: ATG_hTRb_XSP2: Attagene TRANS-FACTORIAL Multi-Species (XSP2) HepG2 Assay for human Thyroid hormone Receptor beta (TRb) (AID 2283840);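 note: actives raise reporter mRNA so potency reflects agonist-like gain of signal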
# Procedure, shortened: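 HepG2 cells were transiently transfected with GAL4-UAS multiplexed reporter units expressing chimeric NR-Gal4 proteins, dosed 24 h; reporter mRNA was quantified by RT-PCR, fluorescent labeling, HpaI digestion and capillary electrophoresis, fitted for gain of signal versus DMSO.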
# [17] = molecular target: zebrafish Thyroid Hormone Receptor alpha (TRa), thraa (gene 30670) (UniProt Q98867); experiment: ATG_zfTRa_XSP2: Attagene TRANS-FACTORIAL Multi-Species (XSP1) HepG2 Assay for zebrafish Thyroid Hormone Receptor alpha (TRa) (AID 2283832);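 note: actives raise zebrafish TRa-Gal4 reporter transcript above DMSO baseline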
# Procedure, shortened: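 Chimeric receptor-Gal4 activity was assessed in transfected human liver HepG2 cells 24 h after dosing, using reporter transcript levels detected by RT-PCR and capillary electrophoresis. DMSO served as baseline.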
# [18] = system: turtle Thyroid Hormone Receptor, alpha (TRa), gene 101949057; experiment: ATG_trTRa_XSP2: Attagene TRANS-FACTORIAL Multi-Species (XSP1) HepG2 Assay for turtle Thyroid Hormone Receptor, alpha (TRa) (AID 2283834);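 note: hits raise reporter mRNA over the DMSO baseline so AC50 marks activators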
# Procedure, shortened: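 HepG2 cells transiently transfected with multiplexed GAL4-UAS reporter units expressing chimeric NR-Gal4 proteins were dosed for 24 hours. Reporter mRNA was quantified by RT-PCR with 6-FAM labelling and capillary electrophoresis, gain of signal scored against DMSO.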
# [19] = ATG_M_61_XSP2: Attagene TRANS-FACTORIAL Multi-Species (XSP2) HepG2 Assay for M61 Transcription Factor (Internal Marker) (AID 2283835; active = hit-call score of the fitted dose curve at least 0.9, where 1 is the maximum; inactive = score below 0.9;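 note: reporter mRNA of an internal background marker read by RT-PCR and capillary electrophoresis; active means a rise in signal above the DMSO baseline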)
# Procedure, shortened: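 HepG2 cells transiently transfected with multiple GAL4-UAS reporter units; 3 nM 6-alpha-fluorotestosterone and 1.5 nM norgestrel present to stimulate androgen receptor. After 24 h compound exposure, reporter mRNA measured by RT-PCR and capillary electrophoresis fluorescence, gain-of-signal versus DMSO baseline.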
# [20] = molecular target: frog Thyroid hormone Receptor alpha (TRa), thra-a (gene 397942) (UniProt P15204); experiment: ATG_frTRa_XSP2: Attagene TRANS-FACTORIAL Multi-Species (XSP2) HepG2 Assay for frog Thyroid hormone Receptor alpha (TRa) (AID 2283839)
# Procedure, shortened: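 HepG2 cells transiently transfected with multiplexed GAL4-UAS reporter units expressing chimeric frog TRα-Gal4; reporter mRNA read 24 h after dosing by RT-PCR, FAM-labelled primer extension, HpaI digest and capillary electrophoresis. Gain of signal fitted versus DMSO.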
# zebrafish Thyroid Hormone Receptor beta (TRb), thrb (gene 30607), sequence (Q9PVE4 whole entry, looked up, the tested form may be a part): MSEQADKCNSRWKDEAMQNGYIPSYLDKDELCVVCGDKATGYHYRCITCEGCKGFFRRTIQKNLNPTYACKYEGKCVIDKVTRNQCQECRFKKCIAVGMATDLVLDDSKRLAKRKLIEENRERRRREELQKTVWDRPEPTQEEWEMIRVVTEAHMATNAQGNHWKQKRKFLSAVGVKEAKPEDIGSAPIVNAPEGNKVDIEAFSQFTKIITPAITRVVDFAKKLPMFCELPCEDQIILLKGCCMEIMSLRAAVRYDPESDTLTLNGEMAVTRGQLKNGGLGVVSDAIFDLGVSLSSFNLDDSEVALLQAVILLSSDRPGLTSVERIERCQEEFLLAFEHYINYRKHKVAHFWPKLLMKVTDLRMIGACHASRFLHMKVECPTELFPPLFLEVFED
# Nuclear receptor subfamily 1 group I member 2 (Mus musculus), sequence (O54915 whole entry, looked up, the tested form may be a part): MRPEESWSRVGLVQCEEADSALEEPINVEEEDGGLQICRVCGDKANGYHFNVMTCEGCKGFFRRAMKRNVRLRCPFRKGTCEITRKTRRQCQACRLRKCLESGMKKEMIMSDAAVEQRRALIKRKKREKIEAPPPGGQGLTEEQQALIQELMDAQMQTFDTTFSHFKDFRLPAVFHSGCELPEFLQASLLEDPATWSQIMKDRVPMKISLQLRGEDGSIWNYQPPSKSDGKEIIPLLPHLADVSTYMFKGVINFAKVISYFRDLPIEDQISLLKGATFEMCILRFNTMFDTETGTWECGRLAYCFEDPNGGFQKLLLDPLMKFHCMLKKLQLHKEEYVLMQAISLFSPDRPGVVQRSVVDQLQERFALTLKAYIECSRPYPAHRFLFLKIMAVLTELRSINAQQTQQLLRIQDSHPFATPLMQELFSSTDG
# mouse Peroxisome Proliferator-activated Receptor gamma (PPARg), Pparg (gene 19016), sequence (P37238 whole entry, looked up, the tested form may be a part): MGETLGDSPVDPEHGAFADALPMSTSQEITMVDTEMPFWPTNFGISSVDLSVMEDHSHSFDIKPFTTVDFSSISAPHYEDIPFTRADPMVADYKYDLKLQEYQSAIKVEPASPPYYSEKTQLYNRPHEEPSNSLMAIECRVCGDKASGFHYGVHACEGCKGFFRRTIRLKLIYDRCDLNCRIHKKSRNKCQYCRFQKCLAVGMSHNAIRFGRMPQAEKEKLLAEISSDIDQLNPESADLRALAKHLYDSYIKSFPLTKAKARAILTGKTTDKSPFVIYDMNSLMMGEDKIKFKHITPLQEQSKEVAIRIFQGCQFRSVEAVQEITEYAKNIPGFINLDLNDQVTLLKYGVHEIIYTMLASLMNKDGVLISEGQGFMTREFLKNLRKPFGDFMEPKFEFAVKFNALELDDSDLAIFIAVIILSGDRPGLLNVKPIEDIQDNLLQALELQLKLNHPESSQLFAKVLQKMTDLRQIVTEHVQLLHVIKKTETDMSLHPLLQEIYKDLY
# frog Thyroid hormone Receptor alpha (TRa), thra-a (gene 397942), sequence (P15204 whole entry, looked up, the tested form may be a part): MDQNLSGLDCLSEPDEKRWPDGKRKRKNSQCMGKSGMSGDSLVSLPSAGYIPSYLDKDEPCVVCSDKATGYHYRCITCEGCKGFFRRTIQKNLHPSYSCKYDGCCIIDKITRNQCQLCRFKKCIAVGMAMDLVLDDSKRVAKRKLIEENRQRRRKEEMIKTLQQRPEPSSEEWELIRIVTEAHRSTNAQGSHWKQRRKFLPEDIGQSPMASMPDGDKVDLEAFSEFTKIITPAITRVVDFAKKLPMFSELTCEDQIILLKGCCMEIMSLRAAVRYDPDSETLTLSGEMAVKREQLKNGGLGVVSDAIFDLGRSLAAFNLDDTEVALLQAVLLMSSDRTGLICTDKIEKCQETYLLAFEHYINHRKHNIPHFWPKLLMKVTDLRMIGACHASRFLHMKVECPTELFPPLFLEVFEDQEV
# human Thyroid hormone Receptor alpha (TRa), THRA (gene 7067), sequence (P10827 whole entry, looked up, the tested form may be a part): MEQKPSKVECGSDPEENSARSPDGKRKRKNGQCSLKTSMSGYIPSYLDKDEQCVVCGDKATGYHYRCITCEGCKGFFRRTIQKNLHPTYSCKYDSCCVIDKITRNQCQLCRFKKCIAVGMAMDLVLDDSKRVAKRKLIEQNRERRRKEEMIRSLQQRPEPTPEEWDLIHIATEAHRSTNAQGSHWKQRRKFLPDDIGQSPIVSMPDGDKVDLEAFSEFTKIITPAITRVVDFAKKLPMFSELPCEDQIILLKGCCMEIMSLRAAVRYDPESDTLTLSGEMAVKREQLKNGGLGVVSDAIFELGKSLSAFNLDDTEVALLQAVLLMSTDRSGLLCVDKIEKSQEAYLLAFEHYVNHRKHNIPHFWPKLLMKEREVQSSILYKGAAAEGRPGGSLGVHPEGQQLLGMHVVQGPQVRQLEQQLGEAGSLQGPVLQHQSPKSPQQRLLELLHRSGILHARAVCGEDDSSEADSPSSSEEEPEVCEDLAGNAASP
# human Thyroid hormone Receptor beta (TRb), THRB (gene 7068), sequence (P10828 whole entry, looked up, the tested form may be a part): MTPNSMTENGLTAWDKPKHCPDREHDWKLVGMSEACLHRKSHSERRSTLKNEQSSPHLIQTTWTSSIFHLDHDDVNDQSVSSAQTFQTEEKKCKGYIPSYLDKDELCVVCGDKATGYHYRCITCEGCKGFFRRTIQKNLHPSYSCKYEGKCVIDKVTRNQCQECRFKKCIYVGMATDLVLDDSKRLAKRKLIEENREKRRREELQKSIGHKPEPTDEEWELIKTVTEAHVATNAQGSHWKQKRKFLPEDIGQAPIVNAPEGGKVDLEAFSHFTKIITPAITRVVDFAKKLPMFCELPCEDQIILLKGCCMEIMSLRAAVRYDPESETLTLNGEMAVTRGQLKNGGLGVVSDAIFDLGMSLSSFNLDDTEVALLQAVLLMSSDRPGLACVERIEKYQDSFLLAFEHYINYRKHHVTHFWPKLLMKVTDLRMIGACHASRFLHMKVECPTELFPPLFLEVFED
# zebrafish Thyroid Hormone Receptor alpha (TRa), thraa (gene 30670), sequence (Q98867 whole entry, looked up, the tested form may be a part): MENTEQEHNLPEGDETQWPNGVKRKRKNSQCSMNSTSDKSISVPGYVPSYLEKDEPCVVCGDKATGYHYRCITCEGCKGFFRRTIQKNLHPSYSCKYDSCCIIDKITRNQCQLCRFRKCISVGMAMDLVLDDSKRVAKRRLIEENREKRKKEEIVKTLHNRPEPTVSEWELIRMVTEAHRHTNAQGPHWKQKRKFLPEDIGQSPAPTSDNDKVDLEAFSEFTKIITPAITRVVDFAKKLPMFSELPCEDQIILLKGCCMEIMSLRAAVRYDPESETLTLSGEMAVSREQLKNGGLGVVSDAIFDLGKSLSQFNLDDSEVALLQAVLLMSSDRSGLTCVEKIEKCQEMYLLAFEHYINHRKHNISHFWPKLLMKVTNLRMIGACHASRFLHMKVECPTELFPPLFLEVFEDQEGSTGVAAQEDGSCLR
structure (smiles),measurement,setting,value
N#Cc1ccc(C(c2ccc(C#N)cc2)n2cncn2)cc1,outcome,[1],inactive
same,outcome,[2],inactive
same,outcome,[3],inactive
same,outcome,[4],inactive
same,AC50,[5],4.92 µM (active)
same,outcome,[6],inactive
same,outcome,[7],inactive
same,AC50,[8],0.0183 µM (active)
C/C=C/C=C/CCCCCCCO,outcome,[9],inactive
O=C(O)/C=C/c1ccccc1,outcome,[10],inactive
same,outcome,[11],inactive
same,outcome,[12],inactive
same,outcome,[13],inactive
same,outcome,[14],inactive
same,outcome,[15],inactive
same,outcome,[16],inactive
c1ccc(Nc2cccc3ccccc23)cc1,AC50,[9],21.5 µM (active)
CCCCCCCCCCCCc1ccc(O)cc1,outcome,[10],inactive
same,AC50,[11],0.259 µM (active)
same,outcome,[17],inactive
same,outcome,[12],inactive
same,outcome,[18],inactive
same,outcome,[19],inactive
same,outcome,[13],inactive
same,outcome,[16],inactive
Oc1ccccc1Cc1ccccc1O,AC50,[10],58.3 µM (active) and 34.4 µM (active)
same,AC50,[11],26.3 µM (active)
same,outcome,[11],inactive
same,outcome,[17],inactive
same,outcome,[12],inactive
same,outcome,[18],inactive
same,outcome,[19],inactive
same,outcome,[13],inactive
same,outcome,[14],inactive
same,outcome,[15],inactive
same,outcome,[20],inactive
same,outcome,[16],inactive
CCCCC/C=C\C/C=C\CCCCCCCC(=O)O,outcome,[9],inactive
O=C(Nc1ccccc1)c1cc(Cl)ccc1O,AC50,[9],0.851 µM (active)
C=CCOC(=O)c1ccc(C(=O)OCC=C)c(C(=O)OCC=C)c1,AC50,[9],10.2 µM (active)
O=C(Oc1ccccc1)c1ccccc1O,outcome,[9],inactive
CC(C)(C)NC(=O)[C@H]1CC[C@H]2[C@@H]3CC[C@H]4NC(=O)C=C[C@]4(C)[C@H]3CC[C@]12C,outcome,[10],inactive
same,AC50,[11],2.09 µM (active)
same,AC50,[18],25.9 µM (active)
same,outcome,[19],inactive
C[N+](C)(C)CCCNS(=O)(=O)C(F)(F)C(F)(F)C(F)(F)C(F)(F)C(F)(F)C(F)(F)C(F)(F)C(F)(F)F,AC50,[9],7.09 µM (active)
CC(CCC(=O)O)(c1ccc(O)cc1)c1ccc(O)cc1,outcome,[10],inactive
same,AC50,[11],100 µM (active)
same,outcome,[11],inactive
same,outcome,[17],inactive
same,outcome,[12],inactive
same,outcome,[18],inactive
same,outcome,[19],inactive
same,outcome,[13],inactive
same,outcome,[14],inactive
same,outcome,[15],inactive
same,outcome,[20],inactive
same,outcome,[16],inactive
O=C(OCCc1ccccc1)c1ccccc1,outcome,[9],inactive
CCCC=C(C=O)CC,outcome,[1],inactive
same,outcome,[2],inactive
same,outcome,[3],inactive
same,outcome,[5],inactive
same,outcome,[6],inactive
same,outcome,[7],inactive
same,outcome,[8],inactive
CCCCCCCOC(=O)c1ccc(O)cc1,outcome,[9],inactive
CCCCC1C(=O)N(c2ccccc2)N(c2ccccc2)C1=O,outcome,[1],inactive
same,outcome,[2],inactive
same,outcome,[5],inactive
same,outcome,[6],inactive
same,outcome,[7],inactive
CO[Si](C)(C)OC,outcome,[9],inactive
COc1ccc(C(=O)/C(Br)=C\C(=O)O)cc1,AC50,[1],65.2 µM (active)
same,AC50,[2],14.2 µM (active)
same,AC50,[3],58.3 µM (active)
same,AC50,[4],39.2 µM (active)
same,AC50,[5],50 µM (active)
same,AC50,[6],57.8 µM (active)
same,AC50,[7],13.6 µM (active)
CCCCCCCCCCCCCCCCCCOS(=O)(=O)O,outcome,[9],inactive
